Measurements as given in PubChem BioAssay (NCATS).
Inconclusive results are not listed. A number with no mark means an inactive call. The source made the active and inactive calls. The call rests on the fitted dose curve; in most records, active means well fitted cell-killing curve with a large enough effect; inconclusive means small, poorly fitted or top-dose-only effect, or effect the other way; inactive means no such curve, though single readings can be large or run the other way.

Test: Quantitative High-Throughput drug screen in 47 multiple myeloma cell lines against the NCATS MIPE library collection: MM1R_ATCC cell viability assay (AID 1918981); further: nearly all actives have a fitted effect of over 35% in size
Settings: MM1R multiple myeloma cells, CellTiter-Glo viability, 48 h; series mostly up to 45.8 µM; viability (% of control): at the top concentration
How it was run: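 Cells were exposed to library compounds for 48 hours, after which ATP was measured by CellTiter-Glo. Signal was taken as median relative luminescence units.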
Potency means the concentration at half of the fitted maximal effect.

| Structure (SMILES) | viability (% of control) | Potency |
| --- | --- | --- |
| CN(C)CCOC(c1ccccc1)c1ccccc1 | 106% | – |
| NCCc1cnc[nH]1 | – | 1.87 µM (active) |
| CN(C)CCC=C1c2ccccc2C=Cc2ccccc21 | – | 18.7 µM (active) |
| Clc1ccc(C(c2ccccc2Cl)C(Cl)Cl)cc1 (stereo unspecified) | – | 14.8 µM (active) |
| CC(C)(Oc1ccc(C2CC2(Cl)Cl)cc1)C(=O)O (stereo unspecified) | – | 48.1 µM (active) |
| NCCS(=O)(=O)O | 109% | – |
| COc1ccccc1OCCNCC(O)COc1cccc2[nH]c3ccccc3c12 (stereo unspecified) | – | 26.4 µM (active) |
| CC(C(=O)O)c1cccc(C(=O)c2ccccc2)c1 (stereo unspecified) | – | 23.5 µM (active) |
| O=C(C1CCCCC1)N1CC(=O)N2CCc3ccccc3C2C1 (stereo unspecified) | 133% | – |
| CCCNCC(O)COc1ccccc1C(=O)CCc1ccccc1 (stereo unspecified) | 84.2% | – |
| Cn1ccc2cc3c(cc21)CCN3C(=O)Nc1cccnc1 | 116% | – |
| N[C@@H](Cc1c[nH]c2ccc(O)cc12)C(=O)O | 112% | – |
| CN1CCN(C2=Nc3cc(Cl)ccc3Nc3ccccc32)CC1 | 93.3% | – |
| CS(=O)(=O)Nc1ccc([N+](=O)[O-])cc1Oc1ccccc1 | – | 20.9 µM (active) |
| CN(C)C(=N)N=C(N)N | 121% | – |
| C[C@](N)(Cc1ccc(O)c(O)c1)C(=O)O | – | 20.9 µM (active) |
| O=C(CCCN1CCC(O)(c2ccc(Cl)cc2)CC1)c1ccc(F)cc1 | 96.8% | – |
| Cc1ccccc1N1C(=O)c2cc(S(N)(=O)=O)c(Cl)cc2NC1C (stereo unspecified) | 112% | – |
| CC(CCc1ccc(O)cc1)NCCc1ccc(O)c(O)c1 (stereo unspecified) | – | 18.7 µM (active) |
| COc1ccc2c(c1)c(CC(=O)O)c(C)n2C(=O)c1ccc(Cl)cc1 | 121% | – |
| COc1cc2nc(N3CCN(C(=O)C4COc5ccccc5O4)CC3)nc(N)c2cc1OC (stereo unspecified) | – | 20.9 µM (active) |
